The list is not random: actives were taken first. Their share in the collection is about 2.7%.
MsrA inhibitor – inhibits bovine methionine sulfoxide reductase A; 360,000 compounds, 0.75% hits; purified bovine MsrA, absorbance read-out; inhibition, % at 15.5 µM; AID 651718; in the data active = inhibition above about 4.5%;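 also: 0% = vehicle wells with enzyme and 100% = reference inhibitor wells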
rCAG binder – r(CAG) repeat RNA binding; inhibition, % at 3 µM; 370,000 compounds, 1.3% hits; TO-PRO-1 dye displacement fluorescence; AID 651821;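 active = inhibition above the plate cutoff, the mean of all test compounds on that plate plus 3 SD, cut at about 35% in these data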;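 also: 0% = DMSO alone and 100% = 100 µM mitoxantrone as full dye displacement; higher means more dye released from RNA so lower well fluorescence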
NadD inh – inhibitors of Staphylococcus aureus NadD; purified NadD enzyme, colorimetric absorbance read-out; inhibition, % at 20 µM; 360,000 compounds, 0.78% hits; in the data active = inhibition above about 26%
MsrA act – bovine methionine sulfoxide reductase A activation. purified bovine MsrA, absorbance read-out. activation, % at 10.6 µM. 360,000 compounds, 0.3% hits; in the data active = activation above about 7.5%;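 also: 0% = vehicle and 100% = reference activator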
NadD conf – confirmation of Staphylococcus aureus NadD inhibitors; shares compounds with NadD inh; purified S. aureus NadD, colorimetric enzyme assay; inhibition, % at 20 µM; 2,000 compounds, 13% hits; AID 624309; in the data active = inhibition mostly above about 42%, no sharp cut-off; inactive = mostly below about 42%
Numbers without * were called inactive; nt = no result given; ! = not confirmed by another sample.

SMILES	MsrA inhibitor	rCAG binder	NadD inh	MsrA act	NadD conf
O=c1oc2ccccc2cc1-c1csc(Nc2nc3c(F)cccc3s2)n1	-1	13	57*	-2	1
CC1=C/C(=N\NC(=S)NCc2ccccc2)CC1	0	-2	8	-2	nt
C#CC1(NC(=S)Nc2cccc(OC)c2)CCCCC1	0	3	1	-2	nt
CCOC(=O)C1=C(C)Nc2ccccc2N/C1=N\S(=O)(=O)c1cccc(Cl)c1	2	33	5	-4	nt
CCCCn1c(N)c(N(CCC(C)C)C(=O)c2ccccc2-n2cnnn2)c(=O)[nH]c1=O	-1	-6	-2	-2	nt
O=C1CC(=C2c3ccccc3-c3ccccc32)C(=O)N1CCCCN1CCN(c2ccccc2)CC1	nt	nt	48*	0	30
CN(C)c1ccc(/C=N/n2c(-c3ccccc3Br)n[nH]c2=S)cc1	1	14	6	-2	nt
C[C@H]1CN([C@@H](C)CO)C(=O)c2cc(C#Cc3cccnc3)cnc2O[C@H]1CN(C)Cc1ccc(F)cc1	0	4	39*	-4	16
COc1ccc(/C=N/Nc2nc(-c3cccc(S(=O)(=O)N4CCCC4)c3)cs2)c(OC)c1	2	20	37*	0	21
COc1ccc(-c2nc3ccccn3c2C=O)cc1	2	-4	2	-2	nt
CCc1cccc2c1NC(=O)C21N2CCCC2C(C(=O)c2ccc3ccccc3c2)C12C(=O)Nc1ccccc12 (centres undefined)	0	17	39*	-10	52*
C/C(=N\Nc1ccc(Cl)c(C(=O)O)c1)c1ccc2c(c1)OCO2	1	1	5	-3	nt
Cc1ccc(CN2C(=O)C(F)(F)Oc3ccc(C)cc32)cc1	0	-1	-3	-5	nt
CN(C)/C=C(\C=N\OCc1ccc(Cl)cc1Cl)C(=O)Nc1ccc(Cl)c(Cl)c1	-1	30	29*	-2	0
COC(=O)/C(=C\c1ccc2c(c1)c1ccccc1n2C)NC(=O)c1ccccc1	4	9	5	-3	nt
Cc1ccc(-c2nnc(SCC(=O)N/N=C/c3c(C)nn(-c4ccccc4)c3C)n2-c2ccc(C)cc2)cc1	0	5	30*	-3	15
CC1(C)CC(=O)c2c(nc(SCC(=O)Nc3nsc(-c4ccccc4)n3)c(C#N)c2-c2ccccc2)C1	1	7	39*	0	-2
COc1cc(OC)c2c(-c3ccccc3)cc(=O)oc2c1C(CC(=O)N1CCN(c2ccccc2)CC1)c1ccc(N(C)C)cc1 (centres undefined)	1	15	30*	0	1
CN(C)/C=C1\C(=O)N(c2ccc(Cl)c(Cl)c2)CS1(=O)=O	-1	3	33*	-1	-1
O=C(NC(Cc1c[nH]c2ccccc12)C(=O)N/N=C/c1cccc2ccccc12)c1cccs1 (centres undefined)	4	23	37*	-11	25
O=C(O)/C=C/c1cn(-c2ccccc2)nc1-c1ccc(-c2ccc([N+](=O)[O-])cc2)o1	0	15	49*	-7	9
COc1cccc2cc(C(=O)C3=C(O)C(=O)N(CCN(C)C)C3c3ccc(F)cc3)oc12 (centres undefined)	2	6	3	-3	nt
COc1cc(C(=O)Nc2nc(-c3cc(C)ccc3C)c(C)s2)ccc1OCC(=O)Nc1ccc(F)cc1	-1	4	33*	-5	18
CC(C)Oc1ccc(S(=O)(=O)N2CCOCC2)cc1NC(=O)CN1C(=O)c2ccccc2C1=O	0	2	-2	0	nt
Cc1nn(CC(=O)NCCCN2CCCC2)c(=O)c2nn(-c3ccccc3)c(C)c12	-1	1	4	-2	nt
SMILES	MsrA inhibitor	rCAG binder	NadD inh	MsrA act	NadD conf
NS(=O)(=O)c1cccc(NC(=O)COC(=O)c2cc(-c3ccc(Cl)cc3)nc3ccccc23)c1	1	26	32*	-2	37
O=C(NCc1nc2ccccc2[nH]1)C1=C[C@@H](c2csc3ccccc23)C[C@@H](OCc2ccc(CO)cc2)O1	3	14	34*	-3	39
COc1ccccc1CCn1cnc(Cc2ccccc2)c1C(C)C	-1	1	-2	-2	nt
O=C(NCc1ccco1)C12CN(Cc3ccccc3)CC1C(c1cccc([N+](=O)[O-])c1)=NO2 (centres undefined)	0	7	36*	-6	12
NNC(=O)c1oc2nc(-c3cccs3)cc(-c3ccco3)c2c1N	3	21	36*	-2	2
N=C1S/C(=C\c2ccccc2F)C(=O)N1c1ccc(F)cc1	0	0	18	-1	nt
Cc1ccccc1C(=O)Nc1nnc(CC(=O)N/N=C/c2cn(Cc3ccccc3)c3ccccc23)s1	0	9	45*	-2	16

Assay outcomes as filed in PubChem.
